# Measured values reported in the supplement of paper PMC10338343.
# ± gives the standard deviation.
# Test system: EfPiwi piRISC loaded with L1MC piRNA (26 nt)
# Assay: pre-steady-state target cleavage rate (min^-1); auxiliary factor: none (no Gtsf1); guide: L1MC piRNA 5'p-UAACUAAAUACUAUGCAAGCUGUAGG; MIWI and MILI are mouse PIWI proteins and EfPiwi is from a freshwater sponge; tags in brackets are library labels; higher = faster piRNA-guided slicing of the target
# Protocol: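 Cleave-'n-Seq: a library of target RNAs (target site in constant flanks) at […] was incubated with 1 nM active freshwater sponge Ephydatia fluviatilis Piwi piRISC (synthetic 5'-monophosphorylated piRNA guide) with or without 500 nM EmGtsf1 at 33 °C for 1 min to 16 h. Uncleaved targets were sequenced and the pooled three trials fitted to a burst-and-steady-state model to give the pre-steady-state cleavage rate (min^-1). Sequence is the target site only. Fits with R² ≤ 0 are excluded.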
row,Sequence,pre-steady-state target cleavage rate
1,UCCUGGAACAGCUUGGAUUGUAUUUAGUUA,< 0.0001
2,UCCUGGAUGUCGAUCCAUAGUAUUUACUUA,< 0.0001
3,UCCUGGUACAGGAAGCAUAGUAUUUAGAAA,< 0.0001
4,UCCUGGAUGUCGAACGUUAGUAUUUAGUUU [g2:g13:cont:t1U],< 0.0001
5,UCCUGGAUGUCGAACGUAUCUAUUUACAUA,< 0.0001
6,UCCUGGAUGUCGAAGCAUAGUUAAAUCAAA [g10:g16:cont:t1A],< 0.0001
7,UCCUGGAUGUCGAACGUUAGUAUUUAGAUA,< 0.0001
8,UCCUGGAACAGCUUGCUAUCAUAAAUCAAA [g15:g23:cont:t1A],< 0.0001
9,UCCUGGAUGUCCUUCGAUAGUAUUUAGUUA,< 0.0001
10,UCCUGGAUGUCGAACGUAUCUAUUUAGAAA [g4:g10:cont:t1A],< 0.0001
11,UCCUGGUACAGCUUGGUUAGUAUUUAGAAA,< 0.0001
12,UCCUGGAUGUCGAACCAUAGUUUUAGUUA,< 0.0001
13,UCCUGGAACAGCUUGCAUAGUAUUAUGAAA,< 0.0001
14,UCCUGGAUGUCGAUGCAUUGUAUUAAGUUA,< 0.0001
15,UCCUGGAUGUCGUUGCAUAGAUUUAGUUA,< 0.0001
16,UCCUGGAUGUCCUUGCAUAGUAUUUCAGUUA,< 0.0001
17,UCCUGGAUGAGCUUGCAUAGUUUUUAGAUA,< 0.0001
18,UCCUGGAUCAGGAAGCAUAGUAUUUUCAAA,< 0.0001
19,UCCUGGAUGUCGAACGAUACUAUUUAGAUA,< 0.0001
20,UCCUGGUACAGCUUGCAUAGUAUUUAAGUUA,0.00555 ± 0.0052

row,Sequence,pre-steady-state target cleavage rate
1,UCCUGGAUGUCGAACCAUACGUAUUUAGUUA,< 0.0001
2,UCCUGGUACAGGAUGCAUAGUAUUUUCAAA,< 0.0001
3,UCCUCCUACAGCUUCGUUAGUAUUUAGAAA,< 0.0001
4,UCCUGGAUGUCGAAGCAUAGUUUUUAGAUA,< 0.0001
5,UCCUGGAUCAGCUUCGUUAGUAUUUUCAAA,< 0.0001
6,UCCUGGUGACAGCUUGCAUAGUAUUUAGUUA,0.0577 ± 0.023
7,UCCUGGAUGUCGAAGCAUAGUAUUUAGAUA,< 0.0001
8,UCCUGGAUGUCGAAGCAUAGUAUUUAGUCA,< 0.0001
9,UCCUCCUACAGCUUGCAUAGUAUUGUAGUUA,< 0.0001
10,UCCUGGAUCAGCUUGCAUAGUAGUUAGUUA,0.0324 ± 0.012
11,UCCUGGAUGUCGAAGCAUAGUAUUUGUUA,< 0.0001
12,UCCUGGAUGUCCUUCGUUAGUAUUUAGUUA,< 0.0001
13,UCCUGGAUGUCCAUGCAUAGUAUUUAGAUA,< 0.0001
14,UCCUGGAUGAGCUUGCAUAGUAUUAUAGUUA,0.0249 ± 0.011
15,UCCUGGAUGUCGUUGCAUAGUAUUUUCAAA [g6:g18:cont:t1A],< 0.0001
16,UCCUGGAUGUCGAAGCAUAGUAUAAUCAAA [g8:g16:cont:t1A],< 0.0001
17,UCCUGGAUCAGCUUGCAUUGUAUAUAGUUA,< 0.0001
18,UCCUGGAUGAGCUUGCAUAGUCUUUAGUUA,0.0128 ± 0.0056
19,UCCUGGAUGUCGAACGAUAGUAUUUGGUUA,< 0.0001
20,UCCUGGAUGUCCUUGCAUAGUAAUUACUUA,< 0.0001
